# TRAIL sens C8: caspase-8 TRAIL sensitization; inhibition (viability loss, TRAIL sensitization), % at 10 µM; NB7+C8 cells + TRAIL, ATPlite viability luminescence; actives 1% (n = 360,000); AID 624354;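 active = compounds causing at least 50% loss of cell viability in the single-dose screen, relative to plate controls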
# SENP8 block-1: inhibitors of human SENP8 protease. recombinant SENP8, Nedd8 substrate fluorescence. inhibition, % at 20 µM. actives 0.64% (n = 360,000). AID 602440; in the data active = inhibition mostly above about 40%, no sharp cut-off; inactive = mostly below about 27%
# SENP7 block: blocks the human protease SENP7; actives 1.5% (n = 330,000); recombinant SENP7, Z-RLRGG-aminoluciferin luminescence, 40 min; inhibition, % at 5 µM; Q9BQF6;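 active = inhibition above about 50% at the single test dose, limit read from the data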;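 also: plate controls were DMSO with enzyme for no effect and no enzyme buffer wells for full effect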
# Target sequence (Q9BQF6 706-1050 limits assumed): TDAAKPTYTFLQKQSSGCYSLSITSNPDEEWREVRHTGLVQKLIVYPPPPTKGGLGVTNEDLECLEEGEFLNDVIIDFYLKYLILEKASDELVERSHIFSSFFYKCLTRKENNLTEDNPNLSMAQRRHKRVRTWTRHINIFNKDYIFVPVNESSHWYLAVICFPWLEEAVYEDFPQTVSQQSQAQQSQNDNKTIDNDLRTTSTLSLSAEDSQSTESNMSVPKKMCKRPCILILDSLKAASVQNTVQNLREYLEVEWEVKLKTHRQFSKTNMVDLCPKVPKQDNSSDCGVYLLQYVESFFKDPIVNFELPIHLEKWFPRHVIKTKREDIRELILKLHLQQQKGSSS
# SENP8 block-2: blocks the human protease SENP8 | purified SENP8, Z-RLRGG-aminoluciferin cleavage, luminescence | Q96LD8 | inhibition, % at 10 µM | actives 1.2% (n = 330,000); in the data active = inhibition above about 50%
# SENP6 block: blocks the human protease SENP6; Recombinant SENP6 catalytic domain, aminoluciferin luminescence; inhibition, % at 10 µM; actives 1.8% (n = 330,000); AID 2599;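 active = inhibition above about 50% at the single tested dose, limit read from the data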;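 also: plate controls were DMSO wells with enzyme for no effect and DMSO wells lacking enzyme for full effect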
# PPC-1+TRAIL kill: kills PPC-1 cancer cells in the presence of TRAIL; cell killing (% activity), % at 4 µM or 5 µM; PPC-1 cells + TRAIL, ATPLite viability luminescence; actives 0.41% (n = 220,000);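 active = cell killing above 50% in the first pass at 4 µM, then a duplicate retest at 5 µM averaging 50% or more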;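 also: plate controls were cells with TRAIL plus DMSO for no effect and medium-only wells lacking cells for full effect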
# SENP8 confirm: human SENP8 inhibition, confirmed | shares compounds with SENP7 block | inhibition, % at 12.5 µM | actives 40% (n = 6,200) | AID 488912 | Recombinant SENP8, Z-RLRGG-aminoluciferin luminescence, 60 min;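 active = mean inhibition across replicates above about 50%, limit read from the data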
# SENP6 conf: confirmation of human SENP6 protease inhibitors; AID 488915; actives 58% (n = 6,200); recombinant SENP6, Z-RLRGG-aminoluciferin luminescence; shares compounds with SENP7 block; inhibition, % at 12.5 µM
# SENP7 conf: human SENP7 inhibition, confirmed. inhibition, % at 12.5 µM. recombinant SENP7, Z-RLRGG-aminoluciferin luminescence, 40 min. AID 488917. shares compounds with SENP7 block. actives 69% (n = 6,200)
# Casp3 select: caspase-3 inhibition (SENP selectivity assay); purified caspase-3, Z-DEVD-aminoluciferin luminescence, 60 min; actives 60% (n = 6,200); inhibition, % at 12.5 µM; shares compounds with SENP7 block;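 active = mean inhibition above about 50%, limit read from the data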;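 also: plate controls were enzyme with DMSO for no effect and wells without caspase-3 for full effect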
# Target sequence (P42574 28-227 limits assumed): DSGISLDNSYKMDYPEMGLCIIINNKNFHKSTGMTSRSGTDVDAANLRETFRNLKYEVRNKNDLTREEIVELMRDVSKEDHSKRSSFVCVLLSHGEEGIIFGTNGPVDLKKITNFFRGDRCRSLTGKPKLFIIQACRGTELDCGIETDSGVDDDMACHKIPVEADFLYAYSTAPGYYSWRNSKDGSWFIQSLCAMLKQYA
# SENP luc ctr: luminescence interference (SENP counter-screen); shares compounds with SENP7 block; actives 39% (n = 6,200); inhibition, % at 12.5 µM; AID 488919; Pre-incubated SENP8/Z-RLRGG-aminoluciferin, luciferase luminescence interference;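 active = mean inhibition above about 50% when retested at one dose, limit read from the data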;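 also: plate controls were DMSO wells with completed reaction for no effect and substrate without enzyme for full effect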
# The depositor's hits bear a star; · = no result given. Compounds with a hit are over-represented: about 3% of the library has one in this group of screens.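 The calls were made as follows, unless noted: active = mean inhibition above about 50% in the one-dose retest (limit read from the data); inactive = the rest.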
SMILES,TRAIL sens C8,SENP8 block-1,SENP7 block,SENP8 block-2,SENP6 block,PPC-1+TRAIL kill,SENP8 confirm,SENP6 conf,SENP7 conf,Casp3 select,SENP luc ctr
CCCCCOc1ccc(CSc2ncn[nH]2)cc1,9,-17,16,50,65*,6,71*,68*,86*,25,74*
O=[N+]([O-])c1cccc(/C=N/Nc2ccccn2)c1,6,24,55*,26,56*,15,-2,-5,74*,17,-2
CC(C)N1CCC1(C)C(=O)Nc1cccc2ccccc12 (stereo not drawn),-4,-8,·,·,·,·,·,·,·,·,·
O=C(O)c1cccc(Nc2ncnc3c2cnn3-c2ccccc2)c1,13,-43,90*,90*,97*,20,95*,95*,101*,50,92*
Cc1ccccc1N=CC=C1OC(C)(C)C(C)(C)O1,-5,-104,-2,-7,-7,6,·,·,·,·,·
COc1ccc(C(=O)Nc2ccc(N3CCOCC3)cc2)cc1OC,6,23,89*,82*,89*,38,58*,86*,97*,95*,20
Cc1ccc(SCC(=O)Nc2cc([N+](=O)[O-])ccc2O)cc1,10,38,4,79*,-16,11,-13,26,57*,39,38
c1csc(-c2nc(CN3CCSCC3)cs2)c1,31,-19,88*,74*,80*,25,80*,80*,96*,94*,86*
Cc1ccc(NC(=O)N2CCCc3ccccc32)cc1,-12,14,-2,-8,-17,3,·,·,·,·,·
Cc1ccc(NCc2ccccc2O)cc1C,-1,8,34,42,52*,-9,40,40,74*,41,57*
CCN(CC(=O)NCc1ccncc1)S(=O)(=O)c1ccccc1,-8,-4,0,-8,17,·,·,·,·,·,·
COCCCN1C(=O)C(=O)/C(=C(/O)c2ccc(S(=O)(=O)N3CCOCC3)cc2)C1c1ccc(C(C)C)cc1 (stereo not drawn),1,10,10,2,-8,·,·,·,·,·,·
Cc1ccc(C(=O)c2c3ccc(N)cc3nn2CCC(N)=O)cc1,-11,-72,21,26,57*,·,14,29,-5,0,-3
CCOc1ccccc1N=Nc1c(C)[nH]n(C(N)=S)c1=O,7,29,-8,-3,-15,·,·,·,·,·,·
Oc1ccccc1-c1csc(-c2ccccc2)n1,0,8,83*,71*,76*,49,-25,74*,92*,44,38
COC(=O)c1ccc2nc(-c3ccc(S(C)(=O)=O)cc3)cn2c1,12,-445,-3,-15,-32,4,·,·,·,·,·
O=C1S/C(=C\c2ccc(O)c([N+](=O)[O-])c2)C(=O)N1c1ccccc1Cl,3,28,-9,-8,-8,18,·,·,·,·,·
Cc1cccc(C(=O)NCC(=O)NC2CCC(C)CC2)c1 (stereo not drawn),-13,14,0,2,-9,·,·,·,·,·,·
Cc1ccc2c(c1)C1C=CCC1C(C(=O)O)N2 (stereo not drawn),·,·,·,·,·,22,·,·,·,·,·
CN(C(=O)C(=O)c1cn(CC(=O)N2CCCC2)c2ccccc12)C1CCCCC1,-9,8,6,-1,-2,·,·,·,·,·,·
CCSC1=N/C(=C\c2ccc(-c3ccccc3[N+](=O)[O-])o2)C(=O)S1,-6,6,28,13,50*,30,5,4,4,6,3
Cc1ccc(CN(c2ccc(C(=O)Nc3ccc4c(c3)OCO4)cc2)S(C)(=O)=O)cc1,-12,6,6,-7,0,16,·,·,·,·,·
Cc1ccc(-c2c(C(=O)O)c3ccccc3[nH]c2=O)cc1,6,-55,-6,-9,-11,·,·,·,·,·,·
CC(=O)Nc1ccc(-c2csc(-c3cccnc3)n2)cc1,15,-264,51*,27,41,·,24,48,84*,62*,12
O=C(c1ccccc1)n1ccn(-c2ccccc2)c1=S,21,-324,2,8,2,12,·,·,·,·,·
SMILES,TRAIL sens C8,SENP8 block-1,SENP7 block,SENP8 block-2,SENP6 block,PPC-1+TRAIL kill,SENP8 confirm,SENP6 conf,SENP7 conf,Casp3 select,SENP luc ctr
CCc1ccc(NC(=S)N(CCN2CCOCC2)Cc2ccccc2F)cc1,1,-9,6,13,-8,1,·,·,·,·,·
COCCCN=Cc1c(C)[nH]n(-c2ccc(Br)c(C)c2)c1=O,16,6,38,4,53*,-1,-3,-6,46,26,34
O=[N+]([O-])c1ccc2oc(-c3ccccc3)nc2c1,4,0,77*,39,45,-2,2,6,45,30,2
Nc1nccc(/C=C/c2ccc(Cl)cc2)n1,20,-443,75*,75*,80*,18,74*,85*,94*,79*,45
Cc1cccc(NC(=O)c2ccc3c(c2)OCCO3)c1C,15,7,16,1,8,·,·,·,·,·,·
CS/C(N)=N/C(=S)Nc1cccc(Cl)c1,6,22,21,5,58*,12,72*,68*,88*,57*,76*
CCCCS(=O)(=O)N1CCN(S(=O)(=O)c2ccc(Cl)s2)CC1,2,-1,4,-13,-13,·,·,·,·,·,·
O=C(Nc1ccccc1)C(=O)Nc1ccc2c(c1)N(C(=O)C1CC1)CCC2,47,10,99*,96*,98*,·,56*,100*,103*,98*,27
OCC1OCOC2C(CO)OCOC12 (stereo not drawn),-6,19,·,·,·,·,·,·,·,·,·
c1csc(-c2ccc(N3CCOCC3)nn2)c1,60*,-52,67*,42,54*,·,57*,56*,86*,88*,63*

# From PubChem
